Assay [1] can be described thus: qHTS for Inhibitors of Plasmodium falciparum (DD2) proliferation (AID 504314).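 Also: parasite DNA measured by SYBR Green fluorescence after red cell lysis; plate controls were DMSO vehicle for no effect and artemisinin wells for full effect.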 In outline: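 Infected RBCs, 0.3% parasitemia, 2.5% Hct; compound 72 h, 37C/5% CO2; lyse + SYBR Green I, RT overnight, dark; read ex485/em535; normalize to DMSO and artemisinin 0.29 uM.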
For orientation: qHTS replaces the single test concentration by a dilution series.

Assay [2] can be described thus: qHTS for Inhibitors of Plasmodium falciparum (GB4) proliferation (AID 504315). Also: nearly all actives have a fitted effect of over 50% in size. Also: potency is read from the fitted curve at half-maximal effect. In outline: (§1)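 Erythrocytes infected with P. falciparum line (0.3% parasitemia, 2.5% hematocrit final) incubated with compounds 72 h at 37 °C, 5% CO2; SYBR Green lysis buffer added, fluorescence read next day. Normalized to 0.29 uM artemisinin and DMSO.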
Assay [3] can be described thus: qHTS for Inhibitors of Plasmodium falciparum (7G8) proliferation (AID 504316). Also: nearly all actives have a fitted effect of over 65% in size. Also: potency is read from the fitted curve at half-maximal effect. In outline:
as §1

Assay [4] can be described thus: qHTS for Inhibitors of Plasmodium falciparum (HB3) proliferation (AID 504318). Also: nearly all actives have a fitted effect of over 60% in size. Also: potency is read from the fitted curve at half-maximal effect. The essentials:
as §1

A short description of assay [5]: qHTS for Inhibitors of Plasmodium falciparum (CP250) proliferation (AID 504320).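 Also: plate controls were DMSO vehicle for no effect and 0.29 µM artemisinin control for full effect.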 The essentials: as §1
Assay [6] addresses Atrial natriuretic peptide receptor 1 (Homo sapiens) (UniProt P16066). Briefly: Natriuretic polypeptide receptor (hNpr1) antagonism - Pilot CMLD screen (AID 1347052; calls by dose curve;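 also: HEK293 cells with hNpr1 stimulated by hNppA peptide at 0.1 nM; cGMP level read as GloSensor luciferase luminescence after agonist stimulation; series mostly up to about 9.2 µM; % is scaled to controls: 0 for no effect and ±100 for the full control effect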).

“And” between values parts separate entries of the source, which are not always exact repeats. Equal entries are not always repeated. Results filed as inconclusive are left out. Values without a mark were called inactive. The source made the active and inactive calls. Unless noted, calls follow the shape of the dose curve; as a rule, active = well fitted curve in the direction sought with a large enough effect; inconclusive = small, poorly fitted or top-dose-only effect, or another doubt; inactive = no such curve, though single readings can be large; an effect the other way counts as inactive or inconclusive.

Atrial natriuretic peptide receptor 1 (Homo sapiens), sequence (P16066 whole entry, looked up): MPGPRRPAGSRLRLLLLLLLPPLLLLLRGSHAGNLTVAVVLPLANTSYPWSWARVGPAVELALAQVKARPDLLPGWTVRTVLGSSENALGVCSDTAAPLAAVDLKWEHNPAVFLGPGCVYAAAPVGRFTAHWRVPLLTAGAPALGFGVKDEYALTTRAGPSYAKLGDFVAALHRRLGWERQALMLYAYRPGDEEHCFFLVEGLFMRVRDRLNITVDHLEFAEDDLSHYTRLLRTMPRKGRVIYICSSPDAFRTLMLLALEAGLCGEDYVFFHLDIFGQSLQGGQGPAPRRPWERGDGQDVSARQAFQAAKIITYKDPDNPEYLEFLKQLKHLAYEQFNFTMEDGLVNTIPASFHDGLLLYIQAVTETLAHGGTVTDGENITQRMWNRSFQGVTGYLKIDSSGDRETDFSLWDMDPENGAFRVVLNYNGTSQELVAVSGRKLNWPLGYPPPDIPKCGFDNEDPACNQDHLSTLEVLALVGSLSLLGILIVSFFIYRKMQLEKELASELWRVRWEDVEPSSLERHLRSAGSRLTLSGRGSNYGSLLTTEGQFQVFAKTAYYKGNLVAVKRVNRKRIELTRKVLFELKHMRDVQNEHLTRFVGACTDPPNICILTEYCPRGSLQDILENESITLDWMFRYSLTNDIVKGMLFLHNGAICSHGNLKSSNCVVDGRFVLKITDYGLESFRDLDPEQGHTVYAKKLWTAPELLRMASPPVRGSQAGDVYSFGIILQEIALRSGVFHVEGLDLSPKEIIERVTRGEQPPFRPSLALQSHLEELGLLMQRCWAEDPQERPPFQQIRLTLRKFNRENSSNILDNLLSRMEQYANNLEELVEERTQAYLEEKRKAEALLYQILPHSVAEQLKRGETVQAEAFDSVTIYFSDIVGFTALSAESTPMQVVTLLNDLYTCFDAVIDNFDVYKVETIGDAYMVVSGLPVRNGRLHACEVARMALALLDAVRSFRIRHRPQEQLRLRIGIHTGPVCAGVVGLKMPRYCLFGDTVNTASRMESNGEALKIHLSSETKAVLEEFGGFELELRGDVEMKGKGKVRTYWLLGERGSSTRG

As for `COc1ccc2c(c1)O[C@H](c1ccc3c(c1)OCO3)[C@@H](OC(=O)N[C@H]1CCCc3ccccc31)C2=O`, the Potency result in assay [1], in assay [2], in assay [3], in assay [4], in assay [5] and in assay [6] was “inactive” each time.

With `COc1ccc(-c2nc3c(c4c2C[C@H](c2ccccc2)OC4)CN(S(=O)(=O)c2ccc(C)cc2)CC3)c(C)c1`, the activity, negative = inhibition in assay [1] was -0.2% [at 1.12 µM]. Further, the Potency in assay [2] was 1.69 µM (active); in assay [3] it was 1.69 µM (active) and 1.9 µM (active); in assay [4], 2.13 µM (active). In assay [6], the Potency entry was “inactive”.

With `C#CCCOC(=O)N1C2=NC(C(=O)OC)=C(C(=O)OC)[C@@H]3N(C)c4ccccc4[C@]23C[C@H]1C(=O)OC`, the Potency entry in assay [1], in assay [2], in assay [3], in assay [4], in assay [5] and in assay [6] was “inactive” throughout.

As to `COc1ccc(-c2nc3c(c4c2C[C@H](c2ccccc2)OC4)CN(C(=O)Nc2cccc(C#N)c2)CC3)c(C)c1`, the activity, negative = inhibition in assay [1] was 2.23% [at 1.12 µM]. The Potency result in assay [2], in assay [3], in assay [4] and in assay [6] was “inactive” throughout.

Regarding `CCN1C(=NCc2ccc3c(c2)OCO3)N[C@@H](c2ccccc2)[C@H](C(=O)OC)[C@H]1C`, the Potency entry in assay [1], in assay [2], in assay [3], in assay [4] and in assay [6] was “inactive” in each case.

With `COCCN1C(=O)N[C@@H](CCc2ccccc2)[C@H](C(C)=O)[C@H]1C`, the Potency result in assay [1], in assay [2], in assay [3], in assay [4] and in assay [6] was “inactive” in each case.

For the molecule `CCOC(=O)CCN1C(=O)[C@@H]2[C@H]3[C@H](O)[C@H](O)CC(=NNC(=O)OCc4ccccc4)[C@H]3CC[C@H]2C1=O`, the Potency entry in assay [1], in assay [2], in assay [3], in assay [4], in assay [5] and in assay [6] was “inactive” each time.

Consider `COC(=O)CC1c2ccccc2C(Cc2ccc(OC)cc2)C(C)N1C(=O)OC` (stereo unspecified), for which the Potency result in assay [1], in assay [2], in assay [3], in assay [4] and in assay [6] was “inactive” in each case.

Turning to `CC(C)(C)c1ccc(O[C@@H]2[C@H](O)CO[C@H]2C=CC#Cc2ccccc2)cc1`, the Potency entry in assay [1], in assay [2], in assay [3], in assay [4] and in assay [6] was “inactive” in each case.

With `CCCCC1=CC2=C(c3ccco3)C(=O)C(C)(OC(=O)c3ccc(OC)cc3)C(=O)C2=CN1Cc1ccc(OC)cc1` (stereo unspecified), in assay [1], the activity, negative = inhibition is 1.26% [at 1.12 µM]. Besides, the Potency entry in assay [2], in assay [3], in assay [4] and in assay [6] was “inactive” throughout.

Take `COc1ccc(O[C@@H]2[C@H](O)CO[C@@H]2C=CC#Cc2ccccc2)cc1`: the Potency result in assay [1], in assay [2], in assay [3], in assay [4] and in assay [6] was “inactive” throughout.

In the case of `COCCN1C(=O)N(C)C(c2ccccc2)C(C(C)=O)=C1C` (stereo unspecified), the Potency entry in assay [1], in assay [2], in assay [3], in assay [4], in assay [5] and in assay [6] was “inactive” in each case.

In the case of `CCCCc1nc2c(c3c1C[C@H](C)OC3)CN(C(=O)C1CCCCC1)CC2`, the activity, negative = inhibition in assay [1] is -0.437% [at 1.12 µM]. The Potency entry in assay [2], in assay [3], in assay [4], in assay [5] and in assay [6] was “inactive” in each case.

Turning to `C=CCCN1C(=O)NC(c2ccccc2)C(C(=O)OC)=C1C` (stereo unspecified), the Potency result in assay [1], in assay [2], in assay [3], in assay [4], in assay [5] and in assay [6] was “inactive” throughout.

`CCN1C(=O)[C@@H]2[C@H]3[C@H](O)[C@H](O)CC(=NO[C@H](C)CN4CCCc5nc(C)c(C)cc54)[C@@H]3CC[C@H]2C1=O`: the Potency entry in assay [1], in assay [2], in assay [3], in assay [4], in assay [5] and in assay [6] was “inactive” in each case.

As for `C#CCCCON=C1C[C@@H](O)[C@H](O)[C@H]2[C@@H]3C(=O)N(c4ccc(F)cc4F)C(=O)[C@@H]3CC[C@H]12`, the Potency entry in assay [1], in assay [2], in assay [3], in assay [4], in assay [5] and in assay [6] was “inactive” each time.

For the molecule `COC(=O)[C@H]1O[C@@H](c2c(OC)c(OC)c(C)c(OC)c2OC)[C@H](C)[C@@H](O)[C@@H]1C`, the Potency entry in assay [1], in assay [2], in assay [3], in assay [4], in assay [5] and in assay [6] was “inactive” in each case.

For `CC1(C)O[C@H]2OC([C@H](O)CON3C(=O)c4ccccc4C3=O)[C@H](O)[C@@H]2O1` (stereo partly specified), the Potency result in assay [1], in assay [2], in assay [3], in assay [4], in assay [5] and in assay [6] was “inactive” each time.

For the molecule `CC=COC(=O)N[C@@H](c1ccccc1)[C@]1(C(C)=O)CCOC1=O`, the Potency entry in assay [1], in assay [2], in assay [3], in assay [4], in assay [5] and in assay [6] was “inactive” throughout.

Turning to `CC(C)CON=C1C[C@@H](O)[C@@H](O)[C@@H]2[C@H]3C(=O)N(C[C@@H]4CCCO4)C(=O)[C@@H]3CC[C@H]12`, the Potency entry in assay [1], in assay [2], in assay [3], in assay [4] and in assay [6] was “inactive” throughout.

Regarding `COC[C@H]1O[C@H](c2ccccc2)C=C[C@H]1OCC=C(C)C`, the Potency result in assay [1], in assay [2], in assay [3], in assay [4], in assay [5] and in assay [6] was “inactive” each time.

Regarding `C=C(CCN1C=C(C(=O)OCC)C(c2ccccc2)NC1=O)c1ccccc1` (stereo unspecified), the Potency result in assay [1], in assay [2], in assay [3], in assay [4], in assay [5] and in assay [6] was “inactive” each time.

For the molecule `O=C1CCCC=C1C(CCc1ccccc1)OC(=O)c1ccc(Br)cc1` (stereo unspecified), the Potency result in assay [1], in assay [2], in assay [3], in assay [4], in assay [5] and in assay [6] was “inactive” in each case.

On to `COC(=O)N[C@H](CC(C)=O)c1cccs1`, for which the Potency result in assay [1], in assay [2], in assay [3], in assay [4], in assay [5] and in assay [6] was “inactive” in each case.

As for `C[C@@H]1C=CCCO[C@]12C(=O)N(Cc1ccc(F)cc1)c1ccccc12`, the Potency result in assay [1], in assay [2], in assay [3], in assay [4], in assay [5] and in assay [6] was “inactive” in each case.

The values are drawn from PubChem BioAssay (NCATS).
